A selection: hits, their analogues and other compounds. The true share with any hit is near 2.3%.
Mcl1 Noxa PPI – Mcl-1/Noxa binding inhibitors, primary screen, biochemical, TR-FRET, 1536-well | Induced myeloid leukemia cell differentiation protein Mcl-1 (Homo sapiens), Q07820 | TR-FRET Mcl-1/Noxa peptide binding, 2 h | inhibition, % at 21.7 µM | 1.5% of 220,000 active;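 active = compounds that cut the protein-peptide binding signal by more than 50% relative to plate controls in a single-dose test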;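 also: His-tagged Mcl-1 with rhodamine Noxa BH3 peptide and terbium anti-His antibody; 0% = Mcl-1 plus Noxa peptide wells and 100% = peptide-only wells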
GLD-1 TGE inh – GLD-1/TGE RNA complex disruptors, primary screen, biochemical, fluorescence polarization; inhibition, % at 5.96 µM; purified GLD-1 + fluorescein TGE RNA; 0.44% of 320,000 active; Female germline-specific tumor suppressor gld-1 (Caenorhabditis elegans), Q17339; AID 2280, 2010;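 active = percent inhibition above a per-plate cutoff, the plate mean of test compounds plus 3 SD, cut at about 30% in these data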;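 also: 0% = DMSO wells with GLD-1 and probe and 100% = wells lacking GLD-1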
Target sequence (Q17339 whole entry, looked up): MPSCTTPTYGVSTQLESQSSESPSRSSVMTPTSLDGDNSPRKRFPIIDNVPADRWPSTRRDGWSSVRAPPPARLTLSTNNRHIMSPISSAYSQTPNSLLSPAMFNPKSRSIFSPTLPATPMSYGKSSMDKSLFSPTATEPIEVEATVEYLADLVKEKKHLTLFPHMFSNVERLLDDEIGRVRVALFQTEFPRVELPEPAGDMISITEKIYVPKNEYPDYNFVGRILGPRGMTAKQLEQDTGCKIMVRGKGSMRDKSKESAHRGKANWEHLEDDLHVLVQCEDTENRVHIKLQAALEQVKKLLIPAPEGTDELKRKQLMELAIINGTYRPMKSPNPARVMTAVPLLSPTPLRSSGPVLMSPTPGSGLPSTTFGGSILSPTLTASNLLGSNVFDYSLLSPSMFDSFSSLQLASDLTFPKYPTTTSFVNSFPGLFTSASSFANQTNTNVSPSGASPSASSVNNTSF
MCL1-BIM inh – inhibitors of MCL1 binding to BIM-BH3, primary screen, biochemical, fluorescence polarization. Induced myeloid leukemia cell differentiation protein Mcl-1 (Homo sapiens), Q07820. inhibition, % at 10.9 µM. AID 2057, 2009. 0.68% of 320,000 active. GST-MCL1 / FITC-Bim-BH3 fluorescence polarization;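 active = inhibition above the mean inhibition of all tested compounds plus 3 SD, set per campaign, cut at about 40% in these data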;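 also: 0% = DMSO wells and 100% = unlabeled Bim-BH3 peptide control; higher means more loss of mP so more displacement of Bim peptide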
Bim-Mcl-1 – inhibitors of Bim peptide binding to Mcl-1, primary screen, biochemical, bead-based flow cytometry, multiplex | Induced myeloid leukemia cell differentiation protein Mcl-1 (Homo sapiens), Q07820 | Bim peptide-Mcl-1 binding | inhibition, % at 10 µM | 0.1% of 190,000 active | AID 1009, 2008; in the data active = inhibition above about 40%;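 also: 0% = no compound tracer wells and 100% = peptide blocker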
Bcl-xL primary – inhibitors of human Bcl-xL, primary screen, biochemical, fluorescence polarization, HTS; Bcl-2-like protein 1 (Homo sapiens), Q07817; GST-Bcl-xL / FITC-Bim BH3 peptide fluorescence polarization; inhibition, % at 10.9 µM; 0.7% of 320,000 active;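 active = inhibition above the mean of all tested compounds plus 3 SD, cutoff set per campaign, cut at about 30% in these data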;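 also: 0% = DMSO wells and 100% = unlabeled Bim-BH3 peptide competitor; inhibitors lower millipolarization by displacing the labeled peptide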
Target sequence (Q07817 whole entry, looked up): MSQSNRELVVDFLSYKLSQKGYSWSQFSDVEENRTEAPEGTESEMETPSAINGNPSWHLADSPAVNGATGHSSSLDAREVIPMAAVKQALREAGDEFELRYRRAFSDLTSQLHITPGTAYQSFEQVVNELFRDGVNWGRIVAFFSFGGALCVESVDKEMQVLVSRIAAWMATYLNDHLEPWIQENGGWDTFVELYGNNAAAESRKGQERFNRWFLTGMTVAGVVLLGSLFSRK
Mcl1-Bid inh – Mcl-1/Bid binding inhibitors, primary screen, biochemical, TR-FRET, 1536-well. TR-FRET Mcl-1/Bid-Dy647 peptide binding. inhibition, % at 21.7 µM. 0.97% of 220,000 active. AID 1021, 2008;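 active = compounds that cut the binding signal by more than half at the single screening dose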;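 also: His-tagged Mcl-1 with europium anti-His antibody binding Bid BH3 peptide; 0% = Mcl-1 plus peptide wells and 100% = peptide-only wells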
Numbers without * were called inactive; . = not tested or not shown.

SMILES | Mcl1 Noxa PPI | GLD-1 TGE inh | MCL1-BIM inh | Bim-Mcl-1 | Bcl-xL primary | Mcl1-Bid inh
CCN(CC)c1ccc(NC(=O)CN2CCN(CC(=O)Nc3ccccc3F)CC2)cc1 | 55* | 0 | 4 | 0 | 13 | -51
COc1ccccc1C(=O)N1CCC(N2CCN(c3ccccc3OC)CC2)CC1 | 16 | 2 | 2 | . | 5 | 24
Cc1cc(NC(=O)CSc2nnc3c(C)cc4ccccc4n23)no1 | 2 | 7 | -4 | 0 | 2 | -21
COC(=O)c1cc(Br)ccc1NC(=O)Nc1ccc(C)cc1 | . | -7 | 5 | . | 8 | .
O=C(O)c1cc(O)ccc1N=Nc1ccccc1 | 5 | -1 | 1 | . | 2 | -46
COc1ccc(C(=O)C[n+]2ccc(-c3nnc4n3CCCCC4)cc2)cc1 | 76* | 1 | 13 | . | 3 | -46
O=C(Nc1ccc(Cl)cc1)/C(=C/c1cccc(O)c1)c1nc2ccccc2s1 | 4 | 10 | -3 | -4 | -2 | -1
Cc1ccccc1CCNC(=O)c1ccc(Cl)c(S(=O)(=O)N2CC(C)OC(C)C2)c1 (stereo unspecified) | . | -9 | -6 | . | -2 | .
COc1ccc(/C=C(\NC(=O)c2ccc([N+](=O)[O-])cc2)C(=O)NCCCN2CCOCC2)cc1 | . | -5 | 2 | . | 1 | .
Cc1nc2ccccc2[nH]c1=O | 12 | 6 | 8 | . | 5 | 59*
CN(CC(=O)Nc1ccc(Cl)c(C(F)(F)F)c1)C(=O)C1CC(=O)N(C2CCCC2)C1 (stereo unspecified) | . | 2 | -19 | . | -12 | .
CCOc1ccc2nc(N3C(=O)/C(=C/c4ccc(Cl)cc4)NC3=S)sc2c1 | 86* | . | . | -5 | . | 93*
Cc1ccc(CC(=O)NCCCc2ccccc2)cc1 | -1 | 7 | -4 | 0 | 1 | -26
O=C(O)C(Cc1ccccc1)N1C(=O)/C(=C/C=C/c2ccco2)SC1=S (stereo unspecified) | 102* | . | . | . | . | 98*
CCSc1ncc(/C=N/Nc2ccccc2)n1C | 15 | -5 | 0 | -1 | 3 | 7
Cc1ccc2cc3c(N)c(C(=O)Nc4c(C)[nH]c(=O)[nH]c4=O)sc3nc2c1 | 66* | -5 | 3 | -2 | 13 | -32
CC(C)(C)[C@H]1C=C(C(=O)NCc2nc3ccccc3[nH]2)O[C@@H](OCc2ccc(CO)cc2)C1 | -6 | 9 | 3 | . | 1 | -47
Cc1ccc(S(=O)(=O)N(C)C)cc1NC(=O)CN1CCCC1 | . | 12 | -19 | . | -3 | .
CN1CCN(c2ccc(Cl)cc2NC(=O)c2ccc(S(=O)(=O)N(C)C)cc2)CC1 | 55* | -3 | 0 | 0 | -1 | 8
CC(C)(C)OC(=O)N1CCC2(CC1)Oc1ccc(Cl)cc1C(=O)C21CC(c2ccc(Cl)cc2)=NO1 (stereo unspecified) | . | 3 | 9 | . | 5 | .
O=C(CC1C(=O)NCCN1C(=O)Nc1ccc(F)cc1)Nc1ccc(F)cc1 (stereo unspecified) | 11 | 0 | -2 | . | 0 | -10
COc1cccc(CN(C)C(=O)c2ccc3nccnc3c2)c1 | 26 | 10 | 48* | -1 | 41* | 2
CC1CCN(c2nc3ccccn3c(=O)c2C=O)CC1 | -6 | 3 | 2 | -3 | 6 | -49
Cc1ccc(C(=O)Nc2ccc(N3CCCC3)cc2)c(C)c1 | 75* | 1 | 6 | -1 | 1 | -32
COc1ccc(S(=O)(=O)Nc2ccccc2)cc1 | . | -7 | 2 | . | 2 | .
SMILES | Mcl1 Noxa PPI | GLD-1 TGE inh | MCL1-BIM inh | Bim-Mcl-1 | Bcl-xL primary | Mcl1-Bid inh
CN(C)c1cc2c(cc1NC(=O)c1ccccc1Cl)n(C)c(=O)n2C | . | 4 | 4 | . | -2 | .
Cc1cc(NC(=O)/C=C/c2ccccc2)c(C(C)C)cc1O | 6 | 6 | -3 | 0 | 5 | -44
Cc1ccccc1-c1nnc(CN2CCC(C)CC2)o1 | . | 37* | 7 | . | 0 | .
CC12CCC(C(=O)Nc3ccccc3N3CCOCC3)(CC1=O)C2(C)C (stereo unspecified) | 4 | 2 | 4 | 1 | -1 | -8
Cc1cc(N=Nc2ccc(C)c(N=Nc3cc(C)c(N)cc3N)c2)c(N)cc1N | 60* | 3 | 21 | . | 19 | -135
COc1ccc(C(CC(=O)O)NC(=O)COc2cc(C)ccc2C)cc1OC (stereo unspecified) | 12 | -8 | 4 | 0 | 7 | -20
Cc1ccc(C(=O)NN2CC(O)=C(c3nc(-c4cccc([N+](=O)[O-])c4)cs3)C2=N)cc1 | 56* | -1 | 10 | 4 | 8 | 5
NC(=O)c1nn(CC(=O)Nc2ccc3c(c2)OCO3)cc1[N+](=O)[O-] | 74* | -3 | -18 | -2 | -8 | -8
CCOC(=O)C1CCN(C(=O)c2cc(S(=O)(=O)N3CCOCC3)c(Cl)cc2Cl)CC1 | -7 | 10 | 9 | -6 | 9 | 95*
O=[N+]([O-])c1cc(Cl)cc(/C=N/Nc2nc3ccccc3s2)c1O | 67* | -1 | 9 | -1 | 4 | -15
Nc1ccc(Br)c2c1C(=O)c1ccccc1C2=O | 36 | 16 | 40* | 1 | 46* | -5
Cc1ccc2[nH]c(=O)c(C(c3nnnn3Cc3ccccc3)N3CCc4ccccc43)cc2c1 (stereo unspecified) | 3 | 9 | 9 | 0 | 14 | -38
CN(c1ccccc1)c1ccc(/C=C(\CCC(=O)O)c2nc3ccccc3s2)cc1[N+](=O)[O-] | 100* | -2 | 22 | -1 | 21 | -41
Cc1cccc(NC(=O)CN2C(=O)S/C(=C\c3ccc(O)c([N+](=O)[O-])c3)C2=O)c1 | 21 | -5 | 0 | 1 | 11 | -43
CCOc1ccc(NC(=S)NN2C(C)CCCC2C)cc1 (stereo unspecified) | 25 | 2 | 32 | -8 | 5 | 57*
CC(/C=C/c1ccc(N(C)C)cc1)=N/N=C1/NC(=O)CC(C(=O)Nc2ccc(Cl)cc2)S1 (stereo unspecified) | -62 | -12 | -33 | -2 | -7 | -57
COc1ccc(CN2CCSc3sccc3C2=O)cc1 | . | 0 | 9 | . | 3 | .
CC1CCc2c(sc3ncn(CC(=O)N=Nc4c(O)[nH]c5ccccc45)c(=O)c23)C1 (stereo unspecified) | 20 | 3 | 7 | . | 0 | 68*
O=C1c2c(O)cc(O)cc2O[C@@]12c1c(cc(O)c3c1O[C@H](c1ccc(O)cc1)[C@@H](O)C3)O[C@@H]2c1ccc(O)cc1 | 66* | 1 | 14 | -2 | 10 | 7
O=c1oc2ccccc2n1Cc1cccc(C(F)(F)F)c1 | . | 7 | -6 | . | 2 | .
Cc1ncc(CO)c(/C=N/NC(=S)Nc2ccc(Cl)c(Cl)c2)c1O | 71* | 2 | -17 | -1 | 1 | -61
O=C(NNc1c2ccccc2nc2ccccc12)c1ccc(Cl)cc1 | . | -11 | 8 | . | 3 | .
S=c1nc(-c2cc(Cl)ccc2Cl)[nH][nH]1 | 50 | -8 | 34 | 0 | 10 | 58*
Cc1nc(C)c(NC(=O)N2CCc3ccccc32)cc1NC(=O)N1CCc2ccccc21 | 13 | -3 | 4 | -2 | 9 | -13

Compound activity deposited in PubChem BioAssay by several laboratories.
